Measured values from ChEMBL document CHEMBL4513216, “Probing the Open Global Health Chemical Diversity Library for Multistage-Active Starting Points for Next-Generation Antimalarials” (ACS Infect Dis, 2020).
Hit rate of the full screen: of about 69,000 compounds, about 8,600 (12%) showed an effect of 50% or more. This excerpt belongs to a sample that is enriched for strong results.

tested on: Plasmodium berghei; assay: Screen against P. berghei liver stage (PbLuc), transformed with Luciferase, at 10uM; format: functional, HepG2; conditions: tested at 10 uM

| Structure (SMILES) | INHIBITION |
| --- | --- |
| Cc1cc(C(=O)N2CCCC2)ccc1NCC(=O)N1CCOCC1 | 7.67% |
| O=C1[C@@H]2CC[C@@H](CN(Cc3nnc(C4CC4)o3)C2)N1Cc1cscn1 | -28.4% |
| Cn1cnnc1CN1CCC2(CCCN(C3CCCC3)C2=O)C1 (configuration not stated) | -15.6% |
| O=C(CN1CC(c2nc(C3CC3)no2)C1)NCC1CCCO1 (configuration not stated) | 48% |
| CN(C)C(=O)NC1COC2(CCN(C(=O)Nc3ccccc3)CC2)C1 (configuration not stated) | 42.1% |
| Cc1cc(N2CCN3CCCCC3C2)n2nc(C)c(C)c2n1 (configuration not stated) | 16.8% |
| CCOC(=O)C1CCN(C(=O)c2cc(OCC)c3ccoc3c2)CC1 | -13.9% |
| COc1cccc(CNC(Cc2cccs2)c2nc(C)c(C)s2)c1OC (configuration not stated) | 42.4% |
| Cc1ccc(C(=O)NCCN2CCOCC2)cc1N(C)S(C)(=O)=O | 55.5% |
| CCN(CCO)C[C@@H]1CN(c2cc(C(F)(F)F)cc(C)n2)C[C@@H]1CO | 12.9% |
| COCCS(=O)(=O)Nc1ccc(-n2cncn2)c(F)c1 | 56.5% |
| CC(=O)N1CCC(c2nc3ccc(-c4ccnn4C)cn3n2)CC1 | 38.2% |
| Cc1ccc(C2CCCCCN2C(=O)Nc2cn[nH]c2)o1 (configuration not stated) | -22.05% |
| Cn1cnc2c1C(COCc1cccnc1)N(Cc1nccs1)CC2 (configuration not stated) | 20.1% |
| COc1ccc(NC(=O)COc2nn(C)c3nc(C)cc(C)c23)cn1 | 22.8% |
| CN(C(=O)c1cccc(Cl)c1)C1CCN(c2ccccn2)CC1 | 31.3% |
| CCCC(=O)N1CCC(Cc2ccccc2-c2ccccc2)(C(N)=O)C1 (configuration not stated) | -31% |
| Cc1cc(C(=O)Nc2ccc3c(ccn3CCN3CCOCC3)c2)on1 | 12.8% |
| CC(=O)N1Cc2nc(C(=O)NCCc3cccnc3)oc2C1 | 70.7% |
| CCOC(=O)CC(C)Nc1nc(C(C)(C)C)nc2c1cnn2C (configuration not stated) | 46.4% |
| CCOCCNc1nc(C2CCCC2)nc2c1cnn2C | 2.3% |
| CCC(=O)Nc1ccccc1Sc1nc(Br)nn1C | 3.31% |

| Structure (SMILES) | INHIBITION |
| --- | --- |
| O=C(Cc1ccsc1)N1CCCC(c2cc(C(F)F)n3ncnc3n2)C1 (configuration not stated) | 28% |
| CCNC(=O)c1cccc(CNC(=O)c2cnc(C(C)(C)C)s2)c1 | -6.94% |
| CC(C)CNC(=O)CNC(=O)NC(C)COc1ccccc1F (configuration not stated) | -24.5% |
| Cc1cc(C)n(C2CCN(S(=O)(=O)N3CCC(C)CC3)CC2)n1 | 19.3% |
| CSCC(=O)N1C[C@H](c2ccc(C)o2)[C@@H](N)C1 | -1.45% |
| Cc1nnc(NC(=O)NC2CCOc3ccccc32)s1 (configuration not stated) | 13.5% |
| Cc1cc(CN(C)Cc2csc(-c3cccs3)n2)n[nH]1 | 57% |
| COCCNC(=O)Nc1ccc(-n2cncn2)c(F)c1 | 58.2% |
| Cc1cccc(-c2nccnc2C2CCCN(C)C2)c1C (configuration not stated) | 35.2% |
| CSCc1noc(CNC(=O)[C@H]2CNC[C@@H](C(=O)N3CCCC3)C2)n1 | 38.5% |
| Cc1ncc2c(n1)CCN(C(C(N)=O)c1ccccc1)C2 (configuration not stated) | -4.4% |
| Cc1cccc2[nH]c(COCC(=O)N3CCCn4cncc4C3)nc12 | 22.7% |
| O=C(c1cc(F)ccc1F)C1CCN(C(=O)c2ccco2)CC1 | -98.8% |
| COCC(=O)N1CCCCC1c1nc(C)c2c(n1)N(CC1CC1)C(=O)C2 (configuration not stated) | 23% |
| O=C(c1ccccn1)N(CCO)Cc1cc(Br)ccc1F | -0.759% |
| O=C(c1ncccn1)N1CCC[C@]2(C[C@@H](Oc3ncccc3F)CO2)C1 | -2.17% |
| O=C(COc1coc(CN2CCCC2)cc1=O)Nc1cc(Cl)ccc1Cl | -12.5% |
| CC1(c2ccc(Br)cc2)CC(=O)N(CCC(N)=O)C1=O (configuration not stated) | -48.3% |
| Cc1ccccc1CC(=O)N(C)C1CCN(c2ccccn2)CC1 | 42.9% |
| Cc1nc(C)n(CC2CCCN2CC(=O)Nc2cccnc2)n1 (configuration not stated) | -6.39% |
| CC(c1ccco1)n1cc(-c2cc(CN3CCCC3)cs2)nn1 (configuration not stated) | 5.23% |
| Cc1cc(C)nc(NC(=O)C(C)Oc2ccc3c(c2)OCO3)n1 (configuration not stated) | 48.5% |

| Structure (SMILES) | INHIBITION |
| --- | --- |
| O=C(c1ccoc1)N1Cc2cnn(CC3CC3)c2C(COCC2CC2)C1 (configuration not stated) | 22.6% |
| O=C(COc1ccccc1)N1C[C@@H](O)[C@H](N2CCCC2)C1 | 37% |
| COc1cc(CN(C)C(=O)Cc2c(C)nn(C)c2C)ccc1OC(F)F | 93.4% |
| c1ccc(Cc2noc(CN3CCOC(Cn4cccn4)C3)n2)cc1 (configuration not stated) | 24% |
| CN(Cc1ccco1)C(=O)CN1C(=O)c2ccccc2C1=O | 33.4% |
| CN(C)Cc1nn(C)c2c1CN(C(=O)c1ccc[nH]1)C2 | -4.02% |
| CNC(=O)CN1CCc2c(CNc3nccs3)n[nH]c2C1 | -4.88% |
| Cn1ncc2c(NC3CCSC3)nc(-c3ccncc3)nc21 (configuration not stated) | 61.6% |
| c1cncc(CN2CCC(c3ccnc4nccn34)C2)c1 (configuration not stated) | 19.99% |
| Cc1noc(C)c1CC(=O)NCC1(O)CCCN(c2ccccn2)C1 (configuration not stated) | 14.6% |
| O=C(NC1CC1)C1=CC2(CCN(CCO)CC2)c2ccccc21 | 28.4% |
| O=C(Cc1ccccn1)N1CCC2(CC1)CN(c1ncccn1)CCO2 | 27.6% |
| O=C(Cc1ccc(F)cc1)NCCNS(=O)(=O)C1CCCC1 | 54.9% |
| Cn1nc(C2CCCN(Cc3cccs3)C2)c2nccnc21 (configuration not stated) | -0.902% |
| O=C(NCC1(Sc2ccccc2)CC1)c1c[nH]nn1 | 20.8% |
| Cc1nc2[nH]cnc(Nc3cnn(C)c3)c-2n1 | -10.6% |
| COc1ccc2c(c1)CN(Cc1ccco1)C(=O)CCN2 | 17.7% |
| O=C1NCC2CN(Cc3ccccc3OCc3ccccn3)CCN12 (configuration not stated) | 50.3% |
| Fc1ccc(-c2cnc(C3CCCN3)cn2)cc1 (configuration not stated) | 27% |
| NCC1CCC(C(NC(=O)c2ccccn2)c2ccccn2)CC1 (configuration not stated) | 24.4% |
| Cn1ccc(C(=O)N2CCOC(c3ccccn3)C2)cc1=O (configuration not stated) | -5.71% |
| Cn1cc(CNC2CC3(CCN(S(C)(=O)=O)CC3)c3ccccc32)cn1 (configuration not stated) | 44.8% |

| Structure (SMILES) | INHIBITION |
| --- | --- |
| CC(=O)N(C)Cc1ncn2c1CN(C(=O)C1CCCO1)CCC2 (configuration not stated) | -0.453% |
| CN(C(=O)CC1=CCCCC1)C1CCCN(CCc2ccccc2)C1 (configuration not stated) | 59.2% |
| Cn1cc(N2C(=O)CC[C@@H]3[C@H]2CCN3CC2CCOCC2)cn1 | 8.52% |
| c1ccc2c(CC3CN(Cc4nccs4)CCO3)cccc2c1 (configuration not stated) | 53.3% |
| CCN(Cc1nonc1C)C(=O)Cn1nc(C(F)(F)F)cc1C | 44.35% |
| Cc1cc(C(=O)CN2CCN(c3ncccn3)CC2)c(C)n1C(C)C | 26.4% |
| CC(C)CN1CCC(NC(C)c2ccccc2-n2cccn2)CC1 (configuration not stated) | 89.1% |
| Cc1csc(C(C)(C)NCC(=O)N(C)Cc2ccc(C)o2)n1 | 11.3% |
| COc1ccc2c(ccn2CC(=O)NC[C@@H]2CCCN3CCCC[C@H]23)c1 | 54.8% |
| CN(CCc1ccccn1)CCc1nccs1 | 40.9% |
| COCCCNC(=O)C(C)n1cc(Br)cn1 (configuration not stated) | -33.2% |
| COCCOc1ccc(NC(=O)N2CCOC(C(N)=O)C2)cc1F (configuration not stated) | 15.9% |
| CCN1CCOC(CNCc2ccccc2OCc2ccncc2)C1 (configuration not stated) | 19.5% |
| O=C(NC1CCCC1)[C@H]1C[C@H]2OCC[C@H]2N(Cc2ccoc2)C1 | -1.55% |
| Cc1ccc(C(=O)N2CCC3(CC(N(C)c4ccncn4)C3)C2)cn1 (configuration not stated) | 41.2% |
| Fc1ccc(Cc2cccc(C3CCN(C4CCOCC4)CC3)n2)cc1 | 72.3% |
| CCc1cnc(C)nc1N1CCC(Cc2cccc(C(=O)O)c2)C1 (configuration not stated) | 47.2% |
| CC(C)CCc1n[nH]c(C(=O)O)c1Br | 11.7% |
| CCN(Cc1ccccc1)C(=O)c1cc(C2CCCN2C)ccn1 (configuration not stated) | -31% |
| CCCn1c(NCCc2ccccc2)nc2c(C)nn(C)c2c1=O | 64.8% |
| COCC1c2c(cnn2CC2CC2)CCN1Cc1cccs1 (configuration not stated) | -0.912% |
| COCCN(C(=O)c1ccn(-c2ccc(OC)cc2)n1)C(C)C(N)=O (configuration not stated) | 0.0996% |

| Structure (SMILES) | INHIBITION |
| --- | --- |
| CCOC(=O)CCC(=O)NC(C)c1ccc(NC(=O)CC)cc1 (configuration not stated) | 37.1% |
| CN1CCN(c2cnn(Cc3ccc(S(C)(=O)=O)cc3)c(=O)c2)CC1 | 51.5% |
| CNCC(=O)Nc1ccc(-c2cnc(NCCS(C)(=O)=O)nc2)cc1 | 54.5% |
| O=C(NS(=O)(=O)Cc1ccc(F)cc1)C1CCc2ccccc21 (configuration not stated) | 11.7% |
| O=C(CCc1cc2n(n1)CCCNC2)N1CCN(C2CCCC2)C(=O)C1 | -34.8% |
| CSc1ccc(-c2nc(CN3CCC(NC(C)=O)C3)c(C)o2)cc1 (configuration not stated) | 66.8% |
| CCOC(=O)c1sc(NC(=O)COC)c(C#N)c1C | -30.8% |
| CCOCC(=O)N1C[C@@H]2CCN(c3cnccn3)C[C@@H]2C1 | 32.1% |
| CCS(=O)(=O)CCCOc1nc(-c2ccccc2Cl)no1 | 50% |
| CN(C)C(=O)N1Cc2ccccc2C2(CCNCC2)C1 | 12.4% |
| c1csc(C2(NCc3csc(C4CC4)n3)CCCC2)n1 | -9.44% |
| CC(c1cccc(Cl)c1)N(C)Cc1nc2c(cnn2C)c(=O)[nH]1 (configuration not stated) | 15.32% |
| c1cncc(-c2noc(CN3CCCC(Cn4cncn4)C3)n2)c1 (configuration not stated) | -52.5% |
| CN(C)[C@H]1CCCCN(C(=O)c2cccc(-c3cccc(F)c3)c2)C1 | 60.4% |
| COCC(=O)NCc1cc(=O)n2c(n1)CN(CC1CCOC1)CCC2 (configuration not stated) | 37.5% |
| CCc1nnc(C(C)N(C)Cc2c(C)nn(-c3ccccc3)c2C)o1 (configuration not stated) | -77.1% |
| CS(=O)(=O)NCC1CCCN(C(=O)c2cccc(F)c2)C1 (configuration not stated) | 38.5% |
| CC(C)N(Cc1cccc(Cl)c1)Cc1nc2c(cnn2C)c(=O)[nH]1 | 15.6% |
| OC1(CN2CCCC2)COCCN(c2ncnc3[nH]ccc23)C1 (configuration not stated) | 19.3% |
